Laboratory results: PubChem BioAssay AID1851 (National Center for Advancing Translational Sciences (NCATS), 2009)
Out of some 16,000 compounds screened, about 5,700 (36%) were called active. About 24% were inconclusive and are not listed. This is one part of the list. Unmarked numbers belong to inactive results. Calls follow the shape of the dose curve; as a rule, active = well fitted curve in the direction sought with a large enough effect; inconclusive = small, poorly fitted or top-dose-only effect, or effect the other way; inactive = no such curve, though single readings can be large or run the other way.

molecular target: Cytochrome P450 1A2 (Homo sapiens) (UniProt P05177); experiment: Cytochrome panel assay with activity outcomes; conditions: recombinant CYP, pro-luciferin dealkylation, luminescence, p450-cyp1a2; series mostly up to 57.1 µM
Sequence (P05177 whole entry, looked up): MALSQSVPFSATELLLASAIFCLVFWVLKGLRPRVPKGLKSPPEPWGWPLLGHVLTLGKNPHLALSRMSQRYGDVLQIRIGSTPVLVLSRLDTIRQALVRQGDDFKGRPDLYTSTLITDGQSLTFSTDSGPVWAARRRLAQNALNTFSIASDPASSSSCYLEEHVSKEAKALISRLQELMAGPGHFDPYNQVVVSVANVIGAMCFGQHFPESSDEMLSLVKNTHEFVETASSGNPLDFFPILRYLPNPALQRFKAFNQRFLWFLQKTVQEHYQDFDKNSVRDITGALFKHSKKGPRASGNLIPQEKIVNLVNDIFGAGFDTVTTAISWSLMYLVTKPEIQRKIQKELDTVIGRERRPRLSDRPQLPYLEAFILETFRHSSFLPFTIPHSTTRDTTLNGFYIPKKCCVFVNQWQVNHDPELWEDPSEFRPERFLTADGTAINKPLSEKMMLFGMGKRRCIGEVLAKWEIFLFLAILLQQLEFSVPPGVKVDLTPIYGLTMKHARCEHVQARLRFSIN
% is scaled to controls: 0 for no effect and ±100 for the full control effect.

SMILES	AC50	activity, negative = inhibition
COCC(=O)Nc1c(I)c(C(=O)NC[C@@H](O)CO)c(I)c(C(=O)N(C)C[C@@H](O)CO)c1I	inactive	–
O=C(Nc1cccc(F)c1)N1CC2(CCN(S(=O)(=O)c3ccccc3)CC2)C1	inactive	–
COc1ccc(F)cc1S(=O)(=O)NC(Cc1ccccc1)C(N)=O (configuration not stated)	inactive	–
Cc1cc(C2C(C#N)=C(N)OC3=C2C(=O)CC(C)(C)C3)c(C)s1 (configuration not stated)	inactive	–
COCCn1c(=O)c(C)nc2cnc(N3CCNCC3)nc21	10 µM (active)	–
COc1ccc(CNc2ncnc3ccc(-c4ccoc4)cc23)c(OC)c1	1.58 µM (active)	–
CN1CCN(CC(O)c2ccccc2)CC1 (configuration not stated)	inactive	–
O=C1CCCC=C1[C@H](CCc1ccccc1)OC(=O)c1ccc(Br)cc1	–	-1.62% [at 11.4 µM]
COc1ccccc1NC(=O)CN1CCC(C(=O)c2ccc(F)cc2)CC1	inactive	–
Oc1cccnc1CN1CCCCC1	–	-14.4% [at 11.4 µM]
Cc1cccc(/C(N)=N/OC(=O)CCCN2C(=O)c3ccccc3C2=O)c1	15.8 µM (active)	–
CC(=O)N=c1sccn1CC(=O)c1ccc([N+](=O)[O-])cc1	22.4 µM (active)	–
COc1ccc(C(=O)Nc2cccc(OC(=O)c3ccc(C)c(C)c3)c2)cc1	14.1 µM (active)	–
CCOC(=O)c1oc2ccccc2c1NC(=O)c1ccc(S(=O)(=O)N(C)C)cc1	12.6 µM (active)	–
CCN(CC)CCN1C(=O)C(=O)/C(=C(/O)c2ccc(OC)cc2)C1c1cccs1 (configuration not stated)	inactive	–
CCCCNN	–	-6.54% [at 2.29 µM]
CC(C)C(=O)Nc1ccc(C(=O)NNC(=O)CCCOc2ccc(Cl)cc2Cl)cc1	inactive	–
N#CCCn1c(=O)c(-c2ccc(Cl)cc2)nc2cnc(N3CCOCC3)nc21	15.8 µM (active)	–
CS(=O)(=O)N1CCC2(CCCN(c3ccncc3)C2)CC1	inactive	–
COc1cccc(NC(=S)NN2CCN(C)CC2)c1	inactive	–
CC[C@H]1C2=C3C(CC[C@H]4C(OCc5ccc(F)cc5C(F)(F)F)OC[C@](C)([C@@H]34)N(C(=O)OC(C)(C)C)C2)C(COC)C1COC (some centres not stated)	inactive	–
NC(=S)Nc1cc2ccccc2c2ccccc12	0.0708 µM (active)	–
Cc1ccc(/C(O)=C2/C(=O)C(=O)N(CCCn3ccnc3)C2c2ccccn2)cc1 (configuration not stated)	inactive	–
CC1(C)CC(=O)C(C(C#Cc2ccccc2)C2=C(O)CC(C)(C)CC2=O)=C(O)C1	inactive	–
C[C@@H]1CCCN(C[C@@H](O)CN2CCCc3ccccc32)C1	–	-10.7% [at 11.4 µM]

SMILES	AC50	activity, negative = inhibition
CCN(CC)CC[n+]1ccc2c(C)c3[nH]c4ccccc4c3c(C)c2c1	2.51 µM (active)	–
Cc1ccc(CCN2CC(C(=O)NCCCN(C)Cc3ccccc3)CC2=O)cc1 (configuration not stated)	inactive	–
CN(Cc1ccco1)c1ncncc1-c1cccc(NS(C)(=O)=O)c1	15.8 µM (active)	–
Cc1cc(C)c(S(=O)(=O)N2CCN(c3ccc([N+](=O)[O-])c(NCC4CCCO4)c3)CC2)c(C)c1 (configuration not stated)	inactive	–
O=C(c1ccccc1NS(=O)(=O)c1cccc([N+](=O)[O-])c1)N1CCOCC1	inactive	–
Cc1ccc(C(=O)NNC(=O)CSc2nnc3c(n2)[nH]c2ccc(F)cc23)cc1	inactive	–
CCCCC1CCC(c2nc(-c3ccccn3)no2)CC1 (configuration not stated)	28.2 µM (active)	–
Cc1ccc2[nH]c(=O)c(NC(N)=S)nc2c1	4.47 µM (active)	–
CN1CCc2c(c3ccccc3n2C)C1	12.6 µM (active)	–
COn1c(SC(C)C)nc2ccccc2c1=O	0.708 µM (active)	–
CCOC(=O)CSc1n[nH]c(NC(=O)c2ccccc2)n1	10 µM (active)	–
CC(C)(C)NC(=O)C(=O)NNC(=O)c1ccccc1	inactive	–
CC(C)CN(CC(C)C)C1=N/C(=C\c2ccco2)C(=O)N1c1ccccc1	inactive	–
CCOC(=O)c1c(NC(=O)CSc2nnc(C)s2)sc2c1CCCCC2	8.91 µM (active)	–
CN(C)c1ccc(NC(=O)c2cccc(N3C(=O)C4C5C=CC(C5)C4C3=O)c2)cc1 (configuration not stated)	2 µM (active)	–
CC(=O)Nc1nonc1NC(=O)c1ccc(C(C)(C)C)cc1	1 µM (active)	–
C[C@@H](CCc1ccccc1)NC[C@H](O)c1ccc(O)c(C(N)=O)c1	–	-17.9% [at 25.6 µM]
Nc1[nH]nc2nc3ccccc3nc12	0.316 µM (active)	–
Nc1nccc(Nc2ccc(S(N)(=O)=O)cc2)n1	–	-8.04% [at 11.4 µM]
O=C(Nc1cccc(OC(=O)c2ccco2)c1)c1ccco1	22.4 µM (active)	–
COc1ccc2nccc(C(=O)O)c2c1	–	-5.66% [at 25.6 µM]
CCc1cc2c(=O)c(-c3nc4ccccc4[nH]3)coc2cc1OC(=O)N1CCOCC1	inactive	–
COc1ccc2[nH]c(-c3ccccc3)c(CCNC(C)=O)c2c1	1.26 µM (active)	–
O=C(c1cnccn1)N1CCC2(CC1)CCN(c1ncccn1)CC2	inactive	–
Cc1nc2ccccn2c1C(=O)CSc1ccccc1Cl	8.91 µM (active)	–

SMILES	AC50	activity, negative = inhibition
Cc1ccccc1-c1nccc(NCc2cccs2)n1	0.501 µM (active)	–
C/C(=N\NC(=O)CSCc1ccc(Cl)cc1)c1ccc2c(c1)OCCO2	7.94 µM (active)	–
COc1cccc(Nc2ncc3nc(C)c(=O)n(CCc4ccccc4)c3n2)c1	5.01 µM (active)	–
c1csc(CNc2ncncc2-c2ccc3c(c2)OCO3)c1	0.2 µM (active)	–
Cc1cnc(CNc2ccnc(-c3cccc(NS(C)(=O)=O)c3)n2)cn1	20 µM (active)	–
C#C[C@@]1(O)CC[C@@H]2[C@@H]3CCC4=CC(=O)CC[C@@H]4[C@H]3CC[C@]21CC	inactive	–
CCN(CC)c1ccc(NC(=O)CSc2nnc3nc(C)cc(C)n23)cc1	inactive	–
CCN1CCN(c2nc(-c3ccccn3)nc3ccccc23)CC1	11.2 µM (active)	–
CCCCNC(=O)CCn1c(=S)[nH]c2cc3c(cc2c1=O)OCO3	2.51 µM (active)	–
COc1ccccc1C(=O)NN1C(=O)C2C3C=CC(O3)C2C1=O (configuration not stated)	inactive	–
CCCN(C(=S)Nc1ccccc1)C1CCS(=O)(=O)C1 (configuration not stated)	inactive	–
Cc1c(C)c2c(c(C)c1O)CC[C@@](C)(CCC[C@@H](C)CCC[C@@H](C)CCCC(C)C)O2	inactive	–
Oc1c(CN2CCOCC2)cc(-c2ccccc2)cc1CN1CCOCC1	inactive	–
O=c1[nH]c(=O)n([C@@H]2C[C@H](O)[C@H](CO)O2)cc1C(F)(F)F	inactive	–
CCCCOC(=S)NC(=O)c1sc2ccccc2c1Cl	2 µM (active)	–
CC(C)N=c1cc2n(-c3ccc(Cl)cc3)c3ccccc3nc-2cc1Nc1ccc(Cl)cc1	inactive	–
c1ccc2c(c1)C(=Nc1ccc(N=C3c4ccccc4-c4ccccc43)cc1)c1ccccc1-2	–	-19.6% [at 2.29 µM]
O=S(=O)(O)[C@@H](c1ccccc1)[C@@H](O)c1ccccc1	–	-13.9% [at 2.29 µM]
O=c1c(Cc2ccccc2)c(O)nc2n1CCS2	inactive	–
[Li+]	inactive	–
COc1cc(/C=C(\C#N)C(=O)NCC2CCCO2)c([N+](=O)[O-])cc1OC (configuration not stated)	4.47 µM (active)	–
COC(=O)C1CSC(C(=O)OC)N1C(=O)Nc1c(C)cccc1C (configuration not stated)	inactive	–
C[C@@H]1CC[C@H]2C(=O)NC[C@@H](O)CN2[C@@H]1c1ccc(Br)cc1	–	-9.06% [at 11.4 µM]
CC(=O)N1CCC(=O)N(C(C)C)c2ccccc21	inactive	–
COC(=O)[C@@]1(Cc2ccccc2)[C@H]2c3cc(C(=O)N4CCCC4)n(CC4CC4)c3C[C@H]2CN1C(=O)c1ccccc1	inactive	–

SMILES	AC50	activity, negative = inhibition
COc1ccc(C(=O)N2CCC3(CC2)CN(C(=O)NC(C)C)C3)cc1	inactive	–
CC(C)C12CN3CC(C(C)C)(CN(C1)C3c1ccco1)C2=O (configuration not stated)	inactive	–
COCCNC(=O)c1ccc2c(c1)ncn2-c1ccc(F)c(F)c1	15.8 µM (active)	–
CN(C)Cc1cc(C(C)(C)C)ccc1-c1ccc(C(C)(C)C)cc1CN(C)C	–	-17.9% [at 2.29 µM]
COc1ccccc1-c1ccc2ncnc(NCCN3CCOCC3)c2c1	15.8 µM (active)	–
Cn1c(=O)c(-c2ccc(F)cc2)nc2cnc(Oc3ccccc3)nc21	0.316 µM (active)	–
Cc1noc(C)c1C(=O)N1CCC2(CCCN(C(=O)Nc3ccccc3)C2)CC1	12.6 µM (active)	–
CCOC(=O)CSc1cc(C(F)(F)F)nc(-c2ccccn2)n1	2.24 µM (active)	–
O=C(Oc1ccc2ccccc2c1Br)N1CCCCCC1	4.47 µM (active)	–
O=C(Nc1cccc(F)c1)N1CCCC2(CCN(S(=O)(=O)c3ccccc3)CC2)C1	inactive	–
CC(C)OC(=O)C(CC(=O)O)N1CCOCC1 (configuration not stated)	inactive	–
CN1CCN([C@@H](c2ccccc2)c2ccc(Cl)cc2)CC1	inactive	–
Cc1ccccc1NC1=NC(=S)N(c2ccccc2)C12CCOC(C)(C)C2 (configuration not stated)	inactive	–
COc1ncc2nc(-c3cc(F)cc(F)c3)c(=O)n(CCC#N)c2n1	6.31 µM (active)	–
COC(=O)c1c(NC(=O)CC2Nc3ccccc3NC2=O)sc(C)c1C (configuration not stated)	10 µM (active)	–
COc1ccc(N2CCN(S(=O)(=O)c3ccc4c(c3)CCCC4)CC2)c([N+](=O)[O-])c1	inactive	–
COc1ccc(C(=O)N/N=C/c2cccc3cccnc23)cc1	2 µM (active)	–
CC(=O)NS(=O)(=O)c1ccc(NC(=O)NC2CCCCC2)cc1	inactive	–
COc1ccc(C=O)cc1COc1ccc(C)cc1[N+](=O)[O-]	1.12 µM (active)	–
Cc1nc(-c2cccnc2)sc1C(N)=O	14.1 µM (active)	–
COc1cccc(-c2nc(NC3CCNCC3)c3ccccc3n2)c1	12.6 µM (active)	–
COc1ncc2nc(-c3cccs3)c(=O)n(C)c2n1	2 µM (active)	–
